Test results as given in PubChem BioAssay (NCI).
Values joined by “and” are separate entries in the source; they are usually repeats but may differ in a detail not shown here. Equal values may be shown once. The panel holds about 83,000 compounds, 20% with a hit somewhere; the sample as a whole holds those more often.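 Activity criterion: percent growth below 10, measured after cells in 96-well plates were exposed to a single compound concentration for 48 hours.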 Active and inactive are the calls of the source.

tested on: HCT-116 colon; test: NCI-60 one-dose screen, 48 h (100 = growth as untreated, 0 = no growth, -100 = all killed); conditions: 10 µM unless noted

SMILES | growth
O=C(/C=C/Nc1ccc(S(=O)(=O)Nc2ncccn2)cc1)c1ccc(N=Cc2c(O)[nH]c3ccccc23)cc1 | 111% (inactive)
CCCCCN1C(=O)/C(=c2\sc3n(c2=O)C2C(NN=3)N(CC)C(=O)N2CC)c2cccc(C)c21 (stereo not given) | 32.3% (inactive)
C#C[C@]1(O)CC[C@H]2[C@@H]3CC=C4c5sc(Nc6ncccc6C)nc5CC[C@]4(C)[C@H]3CC[C@@]21C | 7.15% (active)
O=C1CSC(c2cn(-c3ccccc3)nc2-c2ccc(Cl)cc2)N1c1ccccc1 (stereo not given) | 95.4% (inactive)
CC(=O)Nc1ccccc1-c1nc2ccccc2s1 | 95.3% (inactive)
O=C(/C=C/c1cccc(Br)c1)c1cccc(OCCCCOc2cccc(C(=O)/C=C/c3cccc(Br)c3)c2)c1 | 87% (inactive)
C/C(=C(\c1ccc(O)cc1)c1ccc(OCCN2CCCCCC2)cc1)c1ccc(Cl)cc1 | -31.7% (active)
Clc1ccc(CSc2nnc(-c3ccc(Cl)cc3)n2-c2ccccc2)cc1 | 75.3% (inactive)
O=C(CCCCCCNC(=O)C(O)(O)C(F)(F)F)Nc1nc2ccccc2s1 | 2.81% (active)
CC(C)NC(=O)c1cc(-c2ccc(NC(=O)Nc3ccc(F)c(C(F)(F)F)c3)cc2)nc2cccnc12 | 81.9% (inactive)
COc1ccc(-c2cnc(NC(=O)CCCCCCNC(=O)C(O)(O)C(F)(F)F)s2)cc1 | -9.91% (active)
C/C=C/CC(C)C(O)[C@H](NC(=O)[C@@H]1CCCN1C(=O)[C@](C)(CC)NC(=O)CCCCCCCCC)C(=O)N[C@@](C)(CC)C(=O)N[C@@H](CCC(N)=O)C(=O)N[C@H](CCC(N)=O)C(=O)NC(C)(C)C(=O)NC(C)(C)C(=O)N[C@@H](CCC(N)=O)C(=O)N[C@H](CC(C)C)C(=O)N[C@H](CO)CC(C)C (stereo not given in full) | 70.6% (inactive) and -7.45% (active)
CC1CC(=O)C2=C(C1)Nc1ccc(Br)cc1CC2c1c[nH]c2ccc(Br)cc12 (stereo not given) | 24.2% (inactive)
CC(C)(C)Nc1nc2c(OCCc3ccccc3)cccn2c1-c1cccc(Oc2ccccc2)c1 | 4.13% (active)
CCCC/C(=C\c1ccc(O)c(O)c1)C(=O)NC(Cc1ccccc1)C(=O)C(=O)NCCc1ccc(OC)cc1 (stereo not given) | 92.4% (inactive)
COC(=O)c1cccc(NC2=C(Cl)C(=O)c3nc(C)ccc3C2=O)c1 | 27.2% (inactive)
NC1CC2(CCN(c3cnc(C(=O)Nc4cc(F)cc5cccnc45)cn3)CC2)C1 | 38.5% (inactive)
COC(=O)c1ccc(NC2=C(Cl)C(=O)c3nc(C)ccc3C2=O)cc1 | 43.1% (inactive)
CC(Nc1c(C#N)cnc2ccc(-c3cncc(-c4n[nH]c(=O)o4)c3)cc12)c1ccccc1 (stereo not given) | 0.0701% (active)
CC(=O)OC[C@]12CC[C@@H](C(=O)/C=C/c3cccnc3)[C@@H]1[C@H]1CC[C@@H]3[C@@]4(C)CC[C@H](OC(C)=O)C(C)(C)[C@@H]4CC[C@@]3(C)[C@]1(C)CC2 | -61.2% (active)

SMILES | growth
CC(O)c1cccc(/C(N)=N/C(N)=N/c2nc3ccccc3s2)c1 (stereo not given) | 70.1% (inactive)
CC(C)=CCC[C@](C)(O)[C@H]1CC[C@]2(C)[C@@H]1CC[C@@H]1[C@@]3(C)CC[C@H](N)C(C)(C)[C@@H]3CC[C@]12C | -28.2% (active)
Cc1ccc2c(n1)C(=O)C(Cl)=C(Nc1cccc(C)c1C)C2=O | -42.9% (active)
C[C@]12CC[C@H]3[C@@H](CC=C4C[C@@H](O)CC[C@@]43C)[C@@H]1CC[C@@H]2[C@](C)(O)CCc1cccnc1 | 51.9% (inactive)
CN1CCN(c2ccc(Nc3nc(NCCCNS(=O)(=O)c4ccc(C(F)(F)F)cc4)c4sccc4n3)cc2)CC1 | -73.8% (active)
Cc1ccc2c(n1)C(=O)C(Cl)=C(Nc1cccc(C(F)(F)F)c1)C2=O | -25.9% (active)
O=C(CN1CCN(c2cc(=O)[nH]c3ccc(F)cc23)CC1)N(c1ccccc1)c1ccccc1 | 98% (inactive)
Cc1[nH]c(C(=O)Nc2ccc(C(N)=O)cc2N2CCOC(C)C2)c(Cl)c1Cl (stereo not given) | 92% (inactive)
CC1(C)CC[C@]2(C(=O)O)CC[C@]3(C)C(=CC[C@@H]4[C@@]5(C)CC[C@H](NOCCCN)C(C)(C)[C@@H]5CC[C@]43C)[C@@H]2C1 | 57.2% (inactive)
Cc1ccc2c(n1)C(=O)C(Cl)=C(Nc1ccc(C#N)cc1)C2=O | 67.9% (inactive)
CC(=O)Nc1nc(C)c(-c2csc(Nc3ccccc3)n2)s1 | 19.7% (inactive)
O=C(/C=C/c1cccc(F)c1)c1cccc(OCCCCOc2cccc(C(=O)/C=C/c3cccc(F)c3)c2)c1 | 72.8% (inactive)
O=S(=O)(NCCCNc1nccc(-c2[nH]c(-c3ccccc3)nc2-c2ccc(F)c(O)c2)n1)c1ccc(C(F)(F)F)cc1 | 19.1% (inactive)
O=C(CCCCCCNC(=O)C(O)(O)C(F)(F)F)Nc1ncc(-c2ccccc2)s1 | 2.27% (active)
CN(C)c1ccc(/C=N/Nc2nc(N/N=C/c3ccc(N(C)C)cc3)nc(N3CCCCC3)n2)cc1 | 14.9% (inactive)
NC1[C@H]2CN(c3cnc(C(=O)Nc4cc(F)cc5cccnc45)cn3)C[C@@H]12 (stereo not given in full) | 10.7% (inactive)
Clc1cccc(/C=N/Nc2nc(N/N=C/c3cccc(Cl)c3)nc(N3CCCCC3)n2)c1 | 97.2% (inactive)
CC(Nc1ncnc2ccc(-c3cnc4cnccn34)cc12)c1ccccc1 (stereo not given) | 72.3% (inactive)
CN1CCN(c2ccc(Nc3nc(NCCNC(=O)c4ccccc4)c4sccc4n3)cc2)CC1 | 0.236% (active)
O=C(CSc1nc2ccccc2c(=O)n1-c1ccccc1)N/N=C/c1ccc(Oc2ccc(Cl)cc2)cc1 | 5.62% (active)
